Here are results for 33 compounds from PubChem BioAssay (Tox21).

Values joined by “and” are separate entries in the source; they are usually repeats but may differ in a detail not shown here. Equal entries are not always repeated. Inconclusive results are not listed. Entries that show only a call come without a potency. Some compounds were tested as several samples or in several runs, with calls that do not always agree. Active and inactive are the calls of the source. Unless noted, calls follow the shape of the dose curve; as a rule, active = well fitted cell-killing curve with a large enough effect in the repeat runs; inconclusive = weak or mixed curves, or effect the other way; inactive = no such curve, though single readings can be large or run the other way.
Potency is read from the fitted curve at half-maximal effect.

One assay can be described thus: qHTS assay for small molecule agonists of the antioxidant response element (ARE) signaling pathway - cell viability counter screen (AID 743203; calls by dose curve; also: nearly all actives have a fitted effect of over 55% in size). The settings on record: ARE-bla HepG2 viability, CellTiter-Glo luminescence, 16 h; series mostly up to 73.3 µM. Summed up:
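Viability counter screen: CellTiter-Glo luminescence, read after 30 min at room temperature, in ARE-bla HepG2 wells. Compound exposure lasted 16 h at 37C/5% CO2, following a 5 h pre-incubation of the cells after plating.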
(In qHTS, concentration-response curves come from the screen itself.)
With `c1ccc2c(c1)[nH]c1cnccc12`, the Potency entry was “inactive”.
Regarding `O=c1[nH]c2ccccc2n1C1CCN(CCCC(c2ccc(F)cc2)c2ccc(F)cc2)CC1`, the Potency is 24.3 µM (active) and 33.5 µM (active).
Same read-out and setting: the same measure for `CC(C)(C)OO`: “inactive”; for `COc1ccc(/C(=C/C(=O)N2CCOCC2)c2ccc(Cl)cc2)cc1OC`: “inactive”; for `COc1cc(N)c(Cl)cc1C(=O)NC1CN2CCC1CC2` (stereo not given): “inactive”.
`CC(C)OC(=S)S`: the Potency result is “inactive”.
On the same count and under the same terms, the same measure for `CCCCCCCCCCCCCN1CC(C)OC(C)C1` (stereo not given): “inactive”; for `CC(C)CCCCCOC(=O)c1ccccc1C(=O)OCCCCCC(C)C`: “inactive”.
Take `O=[N+]([O-])c1ccc(Oc2ccc(C(F)(F)F)cc2[N+](=O)[O-])cc1`: the Potency result is “inactive”.
Take `CC(C)OS(C)(=O)=O`: the Potency entry is “inactive”.
The same measure, in the same setting: the entry for `CCOC(=O)OC1=C(c2cc(C)ccc2C)C(=O)NC12CCC(OC)CC2` (stereo not given) is “inactive”; for `FC(F)(F)c1cccc(C2=CCN(CCc3ccc4ccccc4c3)CC2)c1` it is “inactive”; for `O=C1NCN(c2ccccc2)C12CCN(CC1COc3ccccc3O1)CC2` (stereo not given) it is “inactive”.
On to `CCCCN(CCCC)C(=S)[S-].CCCCN(CCCC)C(=S)[S-].[Zn+2]`, for which the Potency was 19.3 µM (active).
On the same count and under the same terms, the same measure for `Clc1ccc(C(c2ccc(Cl)cc2)C(Cl)(Cl)Cl)cc1`: 48.9 µM (active) and inactive; for `NNC(=O)c1ccccc1`: “inactive”.
Regarding `ClC(Cl)=C(Cl)Cl`, the Potency result is “inactive”.
On to `ClC1=C(Cl)C2(Cl)C3C(Cl)C=CC3C1(Cl)C2(Cl)Cl` (stereo not given), for which the Potency was 61.1 µM (active).
Still for that read-out and setting: the same measure for `N#CCCSCCC#N`: “inactive”; for `C[C@H]1CC[C@@H]2[C@@H](C)[C@H]3[C@H](C[C@H]4[C@@H]5CC=C6CC(O[C@@H]7O[C@H](CO)[C@H](O)[C@H](O[C@@H]8O[C@H](CO)[C@@H](O)[C@H](O)[C@H]8O)[C@H]7O[C@H]7O[C@@H](C)[C@H](O)[C@@H](O)[C@H]7O)CC[C@]6(C)[C@H]5CC[C@]34C)N2C1` (stereo not given in full): 7.94 µM (active); for `Clc1ccc(C(Cl)(Cl)Cl)c(Cl)c1`: “inactive”.
The same measure, in the same setting: the same measure for `CC(C)OC(=O)C(O)(c1ccc(Cl)cc1)c1ccc(Cl)cc1`: “inactive”.

Another assay is described as follows: qHTS assay for small molecule activators of the heat shock response signaling pathway - cell viability counter screen (AID 743209). Also: nearly all actives have a fitted effect of over 50% in size. The settings on record: HSE-bla HeLa viability, CellTiter-Glo luminescence, 5 h; series mostly up to 62.6 µM. Summed up:
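Cytotoxicity counter screen run in the same wells as the heat-shock bla reporter assay: HeLa HSE-bla cells, 5 h compound exposure at 37 C, viability read by CellTiter-Glo luminescence.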
As for `c1ccc2c(c1)[nH]c1cnccc12`, the Potency entry was “inactive”.
Turning to `CC(C)(C)c1cc([N+](=O)[O-])cc(C(C)(C)C)c1O`, the Potency result was “inactive”.
On to `O=c1[nH]c2ccccc2n1C1CCN(CCCC(c2ccc(F)cc2)c2ccc(F)cc2)CC1`, for which the Potency is 24.5 µM (active) and 13.3 µM (active).
Still for that read-out and setting: the entry for `CC(C)(C)OO` is “inactive”; for `BrCBr` it is “inactive”.
Turning to `COc1ccc(/C(=C/C(=O)N2CCOCC2)c2ccc(Cl)cc2)cc1OC`, the Potency entry was “inactive”.
On the same count and under the same terms, the same measure for `BrC(Br)Br`: “inactive”.
The same measure, in the same setting: the entry for `N#CNC#N` is “inactive”; for `ClC(Cl)=C(c1ccc(Cl)cc1)c1ccc(Cl)cc1` it is 50.2 µM (active) and 17.4 µM (active).
As for `CC(C)OC(=S)S`, the Potency result is “inactive”.
Still for that read-out and setting: the entry for `CCN` is “inactive”; for `Fc1cccc(Cl)c1CCl` it is “inactive”; for `CCCCCCCCCCCCCN1CC(C)OC(C)C1` (stereo not given) it is “inactive”.
The same measure, in the same setting: the entry for `CC(C)CCCCCOC(=O)c1ccccc1C(=O)OCCCCCC(C)C` is “inactive”; for `O=[N+]([O-])c1ccc(Oc2ccc(C(F)(F)F)cc2[N+](=O)[O-])cc1` it is “inactive”.
With `CC(=O)Nc1ccc2c(c1)Cc1ccccc1-2`, the Potency result was “inactive”.
On the same count and under the same terms, the same measure for `CC(C)OS(C)(=O)=O`: “inactive”; for `CCOC(=O)OC1=C(c2cc(C)ccc2C)C(=O)NC12CCC(OC)CC2` (stereo not given): “inactive”.
The same measure, in the same setting: the same measure for `FC(F)(F)c1cccc(C2=CCN(CCc3ccc4ccccc4c3)CC2)c1`: “inactive”; for `O=C1NCN(c2ccccc2)C12CCN(CC1COc3ccccc3O1)CC2` (stereo not given): “inactive”.
Same read-out and setting: the entry for `CCCCN(CCCC)C(=S)[S-].CCCCN(CCCC)C(=S)[S-].[Zn+2]` is “inactive”; for `C[C@]12CC[C@H]3[C@@H](CCC4=CC(=O)CC[C@@]43C)[C@@H]1CC[C@@H]2O` it is “inactive”.
As to `Clc1ccc(C(c2ccc(Cl)cc2)C(Cl)(Cl)Cl)cc1`, the Potency was 55.3 µM (active) and 54.9 µM (active) and inactive.
Turning to `Clc1ccc(CSC(Cn2ccnc2)c2ccc(Cl)cc2Cl)cc1` (stereo not given), the Potency is 29.8 µM (active).
On to `ClC(Cl)=C(Cl)Cl`, for which the Potency entry was “inactive”.
Same read-out and setting: the entry for `CC(C)CC(C)N` (stereo not given) is “inactive”; for `N#CCCSCCC#N` it is “inactive”; for `C[C@H]1CC[C@@H]2[C@@H](C)[C@H]3[C@H](C[C@H]4[C@@H]5CC=C6CC(O[C@@H]7O[C@H](CO)[C@H](O)[C@H](O[C@@H]8O[C@H](CO)[C@@H](O)[C@H](O)[C@H]8O)[C@H]7O[C@H]7O[C@@H](C)[C@H](O)[C@@H](O)[C@H]7O)CC[C@]6(C)[C@H]5CC[C@]34C)N2C1` (stereo not given in full) it is 16 µM (active).
